# From PubChem BioAssay (NCI)
# About 83,000 compounds went through this panel and 20% of them were active in at least one assay; those are over-represented in the sample as a whole.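 Testing used 96-well plates and a 48-hour single-concentration exposure. Example: -40 means 40% of the starting cells died.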 Values without a mark were called inactive. Calls of active or inactive are those of the source. How the source made its calls: active means growth percent below 10; inactive means the rest.
# Experiments:
# Experiment in all cases: NCI-60 one-dose screen, 48 h (100 = growth as untreated, 0 = no growth, -100 = all killed)
# Conditions in all cases: 10 µM unless noted
# NCI-H23 lung = tested on: NCI-H23 lung
# NCI-H226 lung = tested on: NCI-H226 lung
# NCI-H322M lung = tested on: NCI-H322M lung
# HOP-62 NSCLC = tested on: HOP-62 NSCLC
# NCI-H460 lung = tested on: NCI-H460 lung
# HOP-92 NSCLC = tested on: HOP-92 NSCLC
# NCI-H522 lung = tested on: NCI-H522 lung
# A549/ATCC NSCLC = tested on: A549/ATCC NSCLC
# 786-0 renal = tested on: 786-0 renal
# COLO 205 colon = tested on: COLO 205 colon
# DU-145 prostate = tested on: DU-145 prostate
# K-562 leukemia = tested on: K-562 leukemia
# MALME-3M melanoma = tested on: MALME-3M melanoma
# MDA-MB-231 breast = tested on: MDA-MB-231 breast
# RXF 393 renal = tested on: RXF 393 renal
# SF-268 CNS = tested on: SF-268 CNS
# SF-295 CNS = tested on: SF-295 CNS
# SF-539 CNS = tested on: SF-539 CNS
# UACC-257 melanoma = tested on: UACC-257 melanoma
# M14 melanoma = tested on: M14 melanoma
Compound,growth (NCI-H23 lung),growth (NCI-H226 lung),growth (NCI-H322M lung),growth (HOP-62 NSCLC),growth (NCI-H460 lung),growth (HOP-92 NSCLC),growth (NCI-H522 lung),growth (A549/ATCC NSCLC),growth (786-0 renal),growth (COLO 205 colon),growth (DU-145 prostate),growth (K-562 leukemia),growth (MALME-3M melanoma),growth (MDA-MB-231 breast),growth (RXF 393 renal),growth (SF-268 CNS),growth (SF-295 CNS),growth (SF-539 CNS),growth (UACC-257 melanoma),growth (M14 melanoma)
N#Cc1c(-c2ccccc2)nc2c(c(-c3ccccc3)nn2-c2ccccc2)c1-c1ccc(N2CCCCC2)cc1,93.9%,89.1%,97.2%,95.9%,103%,98.7%,98.6%,87.9%,98.5%,104%,103%,92.7%,98.6%,97.7%,115%,101%,97.9%,100%,93.3%,90.8%
CCCN(CCSSCCNc1nc(N(C)O)nc(N(C)O)n1)c1nc(N(C)O)nc(N(C)O)n1,84%,82.6%,44.5%,24.5%,28.4%,58.3%,65.1%,48%,70%,24.2%,54.4%,157%,62.1%,66.6%,72.9%,42.1%,48.7%,62.8%,-2.3% (active),84.4%
Oc1nc(NCc2ccccc2)sc1/C=C1\C=Nc2ncccc21,51.9%,62.3%,61.9%,56.1%,81.9%,28.8%,35.2%,76.9%,62.8%,34.2%,56.5%,80.7%,129%,83.8%,-14.1% (active),52.3%,73.7%,23.3%,71.3%,80.1%
c1cc(OCCN2CCCCC2)ccc1CNc1ccc2nc(CCC3CCCCC3)[nH]c2c1,73.8%,36.2%,74.6%,54.2%,33.6%,26.7%,50.4%,42.3%,-61% (active),-66% (active),59.9%,-1.42% (active),-85.9% (active),9.11% (active),11.9%,57.6%,-38.6% (active),-73.3% (active),-75% (active),-75% (active)
N#Cc1ccc(/C=C/c2cn(-c3ccccc3)nc2-c2cccc([N+](=O)[O-])c2)cc1,56.4%,6.28% (active),62.9%,37.8%,40.1%,74.6%,20.1%,49.5%,58.7%,83.6%,59.5%,61.2%,50.3%,36.1%,67.1%,56.5%,62.5%,65.7%,70.2%,68.8%
CCN(CC)CCOc1ccc(Nc2ncc3cc(-c4c(Cl)cccc4Cl)c(=O)n(CCOC)c3n2)cc1,-9.78% (active),28%,17.5%,6.51% (active),3.65% (active),-18.7% (active),-28.5% (active),0.456% (active),5.35% (active),-40% (active),-13.8% (active),5.78% (active),10.6%,-73.2% (active),-64.4% (active),-9.68% (active),25.7%,-75.7% (active),12.9%,-6.68% (active)
O=C(Nc1ccccc1O)c1ccc(CNc2ccnc(C(F)(F)F)c2)cc1,39.1%,68.9%,56.4%,60.3%,38.8%,78.2%,34.3%,56.5%,45.4%,112%,59%,18.2%,22%,62.9%,80.6%,54.8%,36%,39.1%,46.4%,34%
N=C(N)c1ccc(-c2ccc(-c3cc(Cl)cc(Cl)c3)s2)s1,-49.5% (active),90.8%,-44.7% (active),-28.3% (active),-33.9% (active),50.2%,-70.6% (active),-52.8% (active),-74.5% (active),-75.4% (active),-72.2% (active),-52.5% (active),-13.1% (active),-55.1% (active),-84.2% (active),-43.8% (active),-69.8% (active),-60.6% (active),-46.3% (active),1.55% (active)
c1csc(-c2cn3nc(-c4c[nH]c5ccccc45)sc3n2)c1,36.9%,72.4%,25%,27%,11.2%,38.3%,-6.13% (active),35%,42.2%,5.46% (active),13.4%,15.6%,23.7%,22.9%,34.4%,46.1%,14.4%,-12.8% (active),60.1%,8.8% (active)
CC(C)C1C2=C(NCCN1C(=O)c1ccncc1)C(C)(C)N(Cc1ccccc1)C2=O (stereo not given),99.6%,107%,110%,103%,116%,103%,80.9%,95.2%,105%,109%,105%,98.1%,96.6%,100%,126%,96.9%,96.5%,108%,105%,101%
Cc1cc(N2CCN(CC(=O)Nc3ccc4c(ccn4Cc4ccccc4)c3)CC2)nc(N2CCOCC2)n1,83.8%,84.3%,90.4%,91.1%,95.2%,45.4%,73.8%,73.6%,84.6%,98.2%,95.4%,60.5%,85.7%,93.4%,63.9%,92.9%,84%,98.2%,80.2%,90.1%
CNC(=O)NCC1OC(n2cnc3c(NC(=O)Nc4ccccc4)ncnc32)C2OC(=O)CC12 (stereo not given),90.2%,99.2%,101%,94.2%,114%,71.2%,106%,120%,98.3%,110%,110%,81.1%,100%,98.9%,-22.7% (active),99.7%,103%,104%,125%,105%
CCN(CC)CCn1c2ccc(OC)cc2c2sc3cc(O)ccc3c(=O)c21,23.9%,112%,34.2%,34.4%,8.17% (active),61.8%,42.2%,17.9%,26.1%,23%,42.7%,6.38% (active),34.1%,54.1%,27.5%,38.5%,17.9%,25.3%,78.4%,31.2%
COCC(=O)Oc1cc(-c2ccc(C)cc2C)c(OC(=O)COC)c(-c2ccc(C)cc2C)c1,68.8%,59.8%,79%,61.5%,17.4%,66.7%,30.9%,43.7%,69.6%,48.4%,-16.9% (active),40.8%,85.3%,49.7%,73.5%,44.5%,57.5%,45.7%,71.2%,65.1%
